Data on 40 molecules can be found in PubChem BioAssay (NCI).

Compounds without any hit were thinned out: in the full panel of roughly 83,000, 20% have a hit.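 Assay: single dose, 48 h. Readout: percent growth (0 = no net growth; negative = cell death). Active: <10.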 Activity calls are given as the source filed them.

This test has as its system RPMI-8226 leukemia. Description: NCI-60 one-dose screen, 48 h (100 = growth as untreated, 0 = no growth, -100 = all killed). Conditions: 10 µM unless noted. The protocol:
Growth inhibition of the RPMI-8226 human tumor cell line is measured as a screen for anti-cancer activity. Cells are grown in 96 well plates and exposed to the test compound for 48 hours. Compounds are tested at a single concentration, which is 10^-5 M for most compounds. The reported endpoint is percent growth (GI% or GIPRCNT), where numbers from 0 - 100% represent growth inhibition, and numbers from -100% - 0 represent cell death. For example, a value of 40 represents 60% growth inhibition. A value of 0 means no net growth occurred over the course of the experiment. A value of -40 indicates 40% of cells at the beginning of the experiment died by the end of the experiment. A value of -100 means all cells are dead at the end of the experiment.
NCI-60 Human Tumor Cell Lines Screen was performed using the standard one-dose NCI protocol, which is described in more detail at https://dtp.cancer.gov/discovery_development/nci-60/default.htm.
Compounds with GIPRCNT values below 10 were considered active. Activity score was based on GIPRCNT using the following formula: […]
Score is 0 for GIPRCNT values of 100 or above, 50 for GIPRCNT values of 0, and 100 for GIPRCNT values of -100.
In the case of `C=CCSc1nnc(-c2ccc(C(C)(C)C)cc2)n1-c1cccc(C(F)(F)F)c1`, the growth is 17.4% (inactive).
As for `CCCCCCNC(=O)Oc1ccc(/C(=C(\C)c2ccccc2)c2ccc(OCCN(CC)CC)cc2)cc1`, the growth was 22.1% (inactive).
Then `NS(=O)(=O)c1ccc(Nc2nc3n[nH]c(Nc4ccccc4)c3c(=O)[nH]2)cc1`, with 107% (inactive); and `CC(C)C1=C[C@@]23CC[C@@H]4[C@](C)(CCC[C@@]4(C)C(=O)OCC#CCN4CCCC4)[C@H]2C[C@@H]1[C@H]1C(=O)OC(=O)[C@H]13`, with 80.3% (inactive).
The result for `CCN(CC)CCC(=O)c1ccc(OC)c2ccccc12` reads 8.95% (active).
The result for `O=C(Nc1ccc(CN2CCOCC2)cc1)c1[nH]ncc1Nc1ncnc2sccc12` reads -3.98% (active).
As to `COc1ccc(-c2nn(-c3ccccc3)cc2/C=C2\SC(=O)NC2=O)cc1`, the growth was 78.7% (inactive).
`COc1cc(-c2cnc3nonc3n2)c(OC)c2c1OCO2`: the growth is 65.7% (inactive).
The result for `CC1=N/C(=C\c2cccc(Br)c2)C(=O)O1` reads 108% (inactive); that for `CCCCN(CCCC)CCC(C)(O)c1cc2ccccc2c2ccccc12` (stereo not given), 67.3% (inactive).
Then `C=C1C(=O)O[C@H]2[C@H]1CC/C(Cn1cc(Cn3ccc4ccccc43)nn1)=C\CC[C@@]1(C)O[C@@H]21`, with -34.6% (active); and `O=[N+]([O-])c1cccc(-c2nc3sccn3c2-c2ccnc(NCCCNS(=O)(=O)c3cccc(F)c3)n2)c1`, with -32.5% (active); and `COc1ccc(-c2cnoc2-c2cc(OC)c3c(c2)OCCO3)cc1`, with -8.88% (active).
The result for `OC(c1cccc(C(F)(F)F)c1)c1cnccc1NC1CCCCCC1` (stereo not given) reads -30.1% (active); that for `NCCN1CCN(c2nccc(-c3ccc4ccccc4c3)n2)CC1`, 5.16% (active).
Take `Clc1cccc(Nc2nc(Nc3cnc4ccccc4c3)c3[nH]cnc3n2)c1`: the growth is 78.3% (inactive).
The result for `CCCCCCCCCCCCCCCCNCCC[C@@H](C)[C@H]1CC[C@H]2[C@@H]3[C@H](OCCCN)C[C@@H]4C[C@H](OCCCN)CC[C@]4(C)[C@H]3C[C@H](OCCCN)[C@]12C` reads -15.4% (active).
In the case of `COc1ccc(-c2cc(-c3cccnc3)nc3sc4c(=O)n(-c5ccc(C)cc5)nnc4c23)cc1OC`, the growth was 99.7% (inactive).
As to `CCOC(=O)c1nc(Nc2cc(C)[nH]n2)c2ccccc2n1`, the growth is 114% (inactive).
Then `O=C(COCc1c(-c2ccccc2)no[n+]1[O-])Nc1ccc(C(=O)/C=C/c2ccc3c(c2)OCO3)cc1`, with 74.2% (inactive); and `c1ccc(-c2nc(N3CCOCC3)c3c4c(sc3n2)CCCCC4)nc1`, with 35.5% (inactive); and `Cc1ccc2c(c1)O/C(=C\c1cccc(OCC(=O)c3ccccc3)c1)C2=O`, with 188% (inactive).
Then `CC/C=C\C[C@H](F)C/C=C1/C(=O)C=C[C@@H]1C/C=C\CCCC(=O)O`, with -3.41% (active).
The result for `O=C1CC(c2nc3ccccc3s2)CN1C1CCCCC1` (stereo not given) reads 98.4% (inactive).
Consider `O=C(CCN1CCOCC1)Nc1ccc(Cn2nnc3c2C(=O)c2nnn(Cc4ccc(NC(=O)CCN5CCOCC5)cc4)c2C3=O)cc1`, for which the growth was 5.5% (active).
Then `N=S(=O)(NC(=O)c1ccc(Cl)cc1Cl)c1ccc(Br)s1` (stereo not given), with 86.5% (inactive).
The result for `C#Cc1nc2ccccc2c(=O)[nH]1` reads -22.2% (active); that for `COc1cccc(-c2nc3sccn3c2-c2ccnc(NCCCNS(=O)(=O)c3ccccc3)c2)c1`, -17.4% (active).
The result for `O=C1Nc2ccccc2C12CC(c1ccc(Cl)cc1)=NN2` (stereo not given) reads 77.8% (inactive); that for `COc1ccc(/C=c2/c(=O)[nH]c3nc4sc(C)c(C)c4c(=O)n23)cc1`, 82.9% (inactive); that for `CNCCCn1c2c(c3ccc([N+](=O)[O-])cc3c1=O)C(=O)c1cc(OC)cnc1-2`, -25.9% (active).
In the case of `O=C(C[C@@H](C(=O)NCc1cccc(C(F)(F)F)c1)N1C(=O)[C@@H](N2C(=O)OC[C@@H]2c2ccccc2)[C@H]1/C=C/c1ccccc1)NC1CCN(Cc2ccccc2)CC1`, the growth is -13.7% (active).
The result for `COc1ccc(-c2cc(/C=C3\C(=O)Nc4ccc(Cl)cc43)[nH]n2)cc1` reads 61.6% (inactive).
On to `Cn1c(=O)c2[nH]c(C(O)C(O)C(O)C(O)CO)nc2n(C)c1=O` (stereo not given), for which the growth was 110% (inactive).
The result for `COc1cc(-c2nc3ccccc3s2)ccc1NC(=O)COc1ccc(Cl)cc1` reads 63.5% (inactive); that for `CC(=O)C1=C(O)C=C2Oc3c(C(=O)/C=C/c4cc(C(F)(F)F)cc(C(F)(F)F)c4)c(O)c(C)c(O)c3[C@]2(C)C1=O`, -18.8% (active).
Then `O=C(Cn1cc(CN2C(=O)c3ccccc3S2(=O)=O)nn1)Nc1ccc([N+](=O)[O-])cc1Cl`, with 107% (inactive); and `CNC(=O)c1cc(Oc2ccc3nc(NC(=O)Nc4ccc(CN5CCOCC5)c(C(F)(F)F)c4)sc3c2)ccn1`, with 5.34% (active); and `CCOC(=O)c1c2ncccc2n2c(=O)n(-c3ccc(Cl)cc3)nnc12`, with 92.8% (inactive).
The result for `CCCN(CCC)CN(CCC)CCC` reads 99.9% (inactive).
